LANA-H2A inh = blocks KSHV LANA binding to histone H2A/H2B | cell-free LANA-H2A/H2B peptide, fluorescence polarization | inhibition, % (test concentration not listed) | Q9QR71 | 320,000 compounds, 0.6% hits; in the data active means inhibition mostly above about 10%, no sharp cut-off; inactive means mostly below about 6.7%
CTSL1 counter = blocks F. hepatica cathepsin L1 in PFM18AAP counter-screen; recombinant F. hepatica cathepsin L1, Z-Leu-Arg-MCA fluorescence; inhibition, % at 5.96 µM; 300,000 compounds, 0.49% hits; AID 1906;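 active means inhibition above the mean of all tested compounds plus 3 SD, set per screening campaign, cut at about 17% in these data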
HDAC3 inhib = blocks human histone deacetylase 3; 320,000 compounds, 0.15% hits; AID 2718; recombinant HDAC3, fluorogenic peptide/trypsin coupled, fluorescence; inhibition, % at 8.3 µM; O15379; in the data active means inhibition above about 26%, passing the limit was not always enough
m5-HT2A agonist = mouse HTR2A agonism via beta-arrestin recruitment; P35363; CHO-K1 mHTR2A beta-arrestin complementation, luminescence; percent of 30 µM serotonin response; activation, % at 7.6 µM; 360,000 compounds, 0.66% hits;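 active means activation above a run cutoff, the mean activation of all tested compounds plus 3 SD, cut at about 14% in these data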
OPRM1 ag = counter-screen for mouse HTR2A agonists: human mu opioid receptor agonists; shares compounds with m5-HT2A agonist; U2OS OPRM1 beta-arrestin PathHunter, luminescence; DMSO 0%, DAMGO 9.3 µM 100%; activation, % at 9.3 µM; 2,300 compounds, 5.3% hits;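 active means mean activation above the mean of DMSO-only wells plus 3 SD, cut at about 0.5% in these data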
m5-HT2A ag conf = mouse HTR2A agonism confirmed; activation, % at 7.6 µM; 2,300 compounds, 19% hits; shares compounds with m5-HT2A agonist; CHO-K1 PathHunter beta-arrestin recruitment, luminescence; DMSO 0%, 30 µM serotonin 100%; AID 624381;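 active means mean activation across triplicates above the hit threshold derived in the original primary screen, cut at about 15% in these data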
Large screens that a line does not name were inactive (follow-up assays come after a bar, where shown). Most compounds without a hit are left out; they make up all but 1.7% or so of the library.

O=C(Cc1ccc(NC(=O)C2CCCN(C(=O)C3CCC3)C2)cc1)Nc1ccc(C(=O)N2CCOCC2)cc1 (configuration not stated)	m5-HT2A agonist 17 (no result: LANA-H2A inh, CTSL1 counter, HDAC3 inhib) | OPRM1 ag inactive | m5-HT2A ag conf inactive
CCN(CC)C(=O)c1ccc(-c2nnc(Nc3ccc(C(=O)NC)cc3)c3ccccc23)cc1	m5-HT2A agonist 14 | OPRM1 ag inactive | m5-HT2A ag conf inactive
C[C@@H]1CN([C@@H](C)CO)S(=O)(=O)c2ccc(-c3ccccc3)cc2O[C@@H]1CN(C)Cc1ccccc1C(=O)O	m5-HT2A agonist 19 (no result: LANA-H2A inh, CTSL1 counter, HDAC3 inhib) | OPRM1 ag inactive | m5-HT2A ag conf inactive
Cc1nc2ccccc2c(=O)n1-c1ccc(NS(=O)(=O)c2ccc(F)cc2)cc1	none
COc1ccc(N(C)C(=O)c2cc3c(s2)-c2ccc(Cl)cc2S(=O)(=O)C3)c(OC)c1	m5-HT2A agonist 14 | OPRM1 ag inactive | m5-HT2A ag conf inactive
C=C(C)CSc1nc2sc3c(c2c(=O)n1-c1ccc(OC)cc1)CCN(C)C3	none (no result: CTSL1 counter, m5-HT2A agonist)
CCC(=O)c1ccc(OCc2ccc(C#N)cc2)cc1	none
CN(CC(=O)NNC(=O)Cc1ccccc1F)S(=O)(=O)c1ccc(Cl)cc1	none (no result: LANA-H2A inh, HDAC3 inhib)
N#Cc1ccccc1Cn1c(=O)n(CCCC(=O)NCc2ccc3c(c2)OCO3)c(=O)c2ccccc21	m5-HT2A agonist 15 (no result: LANA-H2A inh, HDAC3 inhib) | OPRM1 ag inactive | m5-HT2A ag conf inactive
Cc1ccc2c(=O)cc(C(F)F)oc2c1	none (no result: LANA-H2A inh, HDAC3 inhib)
N#Cc1c(/N=C/c2ccco2)sc2c1CCCCC2	m5-HT2A agonist 14 | OPRM1 ag inactive | m5-HT2A ag conf 21
Oc1ccc(C2CNCc3sccc32)cc1O (configuration not stated)	m5-HT2A agonist 48 | OPRM1 ag inactive | m5-HT2A ag conf 151
COc1ccc(Cc2nc3ccc(C(=O)NCC(C)(C)OC)cc3o2)cc1	none
CCCn1nc(C(=O)Nc2nc(-c3ccccn3)cs2)c2ccccc2c1=O	m5-HT2A agonist 23 (no result: CTSL1 counter) | OPRM1 ag inactive | m5-HT2A ag conf inactive
Cc1c(Cl)cccc1NC(=O)CN(C1CCCCC1)S(C)(=O)=O	none
CCCCn1c(N)c(N(CC(C)C)C(=O)c2c(CC)noc2C)c(=O)[nH]c1=O	none
Cc1nc2ncnn2c(C)c1CCC(=O)NCCCN1CCN(c2cccc(Cl)c2)CC1	m5-HT2A agonist 24 | OPRM1 ag 0.9 | m5-HT2A ag conf 80
CCOC(=O)[C@]12CCC=C1N(Cc1cccc3ccccc13)C(=O)[C@H](CC(=O)NCCCCc1ccccc1)C2	none (no result: LANA-H2A inh, CTSL1 counter, HDAC3 inhib)
Cc1ccc(CN2CCN(c3ncccn3)CC2)o1	m5-HT2A agonist 30 | OPRM1 ag inactive | m5-HT2A ag conf 60
NS(=O)(=O)c1ccc(NC(=O)COC(=O)C2CC(=O)N(Cc3ccccc3)C2)cc1 (configuration not stated)	m5-HT2A agonist 16 | OPRM1 ag inactive | m5-HT2A ag conf inactive
CCOc1ccc(NS(=O)(=O)c2ccc(C(=O)N(C)Cc3cccc(OC)c3OC)cc2)cc1	none
O=C(O)[C@H](Cc1ccccc1)N1C(=O)c2c(Cl)c(Cl)c(Cl)c(Cl)c2C1=O	none
CCOc1cccc(CN2CCCC(N3CCN(c4cccc(Cl)c4)CC3)C2)c1O (configuration not stated)	none
COc1ccc(CN2CCN(C(=O)c3ccco3)CC2)c(OC)c1OC	m5-HT2A agonist 29 | OPRM1 ag inactive | m5-HT2A ag conf 78
CC1CCCC(C)N1C(=O)/C=C/c1ccc(S(=O)(=O)N2CCOCC2)cc1 (configuration not stated)	none (no result: LANA-H2A inh, CTSL1 counter, HDAC3 inhib)
COc1cc(OC)nc(NC(=S)NC(=O)c2ccccc2)n1	m5-HT2A agonist 28 | OPRM1 ag inactive | m5-HT2A ag conf inactive
COc1ccc(C(=O)Nc2ccccc2C(N)=O)cc1	none
COc1cc(OC)cc(C(=O)N[C@H](C(=O)NCc2ccco2)C(C)C)c1	none
O=S(=O)(N1CCCCC1)N1CCCN(S(=O)(=O)N2CCCCC2)CC1	m5-HT2A agonist 15 | OPRM1 ag inactive | m5-HT2A ag conf inactive
Cc1ccc(C(=O)n2cnnc2N)cc1C	HDAC3 inhib inconclusive
Cc1c(C)c(C)c(CN2CCCC2)c(C)c1C	none
CCOc1cc(C(=O)NCC(=O)N/N=C/c2sccc2C)cc(OCC)c1OCC	m5-HT2A agonist 17 | OPRM1 ag inactive | m5-HT2A ag conf inactive
N#C/C=C(/N)N1CCN(c2ccc(Cl)c(Cl)c2)CC1	m5-HT2A agonist 35 | OPRM1 ag inactive | m5-HT2A ag conf 19
CCn1c(C2CC(=O)N(Cc3ccccc3)C2)nc2ccccc21 (configuration not stated)	m5-HT2A agonist 41 (no result: HDAC3 inhib) | OPRM1 ag inactive | m5-HT2A ag conf inactive
CCc1ccc(-c2nc(CS(=O)CC(=O)NCc3ccco3)c(C)o2)cc1 (configuration not stated)	none
CC(=O)N1CCOc2cc(S(=O)(=O)N3CCN(c4ccccc4)CC3)c(Cl)cc21	m5-HT2A agonist 25 (no result: HDAC3 inhib) | OPRM1 ag inactive | m5-HT2A ag conf inactive
CC(=O)N1C[C@H]2CON(C)[C@H]2C[C@H]1c1ccccc1Br	m5-HT2A agonist 18 (no result: LANA-H2A inh, CTSL1 counter, HDAC3 inhib) | OPRM1 ag inactive | m5-HT2A ag conf inactive
Cc1ccccc1NC(=O)COC(=O)c1ccc(C)c(S(=O)(=O)N2CCCCC2)c1	none (no result: LANA-H2A inh, CTSL1 counter, HDAC3 inhib)
O=C(NCC1COc2ccccc2O1)c1cccc(S(=O)(=O)NCc2ccccc2)c1 (configuration not stated)	none
CC1(C(=O)NCC2CC2)Cc2c(-c3cccc(C(N)=O)c3)ccnc2O1 (configuration not stated)	m5-HT2A agonist 14 (no result: LANA-H2A inh, CTSL1 counter, HDAC3 inhib) | OPRM1 ag inactive | m5-HT2A ag conf inactive
O=C(Cn1nc(Cc2ccncc2)c2ccccc2c1=O)Nc1cccnc1Cl	none
CCOc1ccc(NC(=O)C2CCCN(c3cnccn3)C2)cc1 (configuration not stated)	none
Cc1nnc2ccc(-c3ccc(NS(=O)(=O)c4ccc(Cl)s4)cc3)nn12	none (no result: LANA-H2A inh, CTSL1 counter)
CN1CCN(c2cc(N3CCN(C(=O)c4ccco4)CC3)c3c4c(onc24)-c2ccccc2C3=O)CC1	none
COc1ccc(-n2c(=S)[nH]c3cc(C(=O)NCc4ccccc4OC)ccc3c2=O)c(OC)c1	none
O=C(N/N=C/c1ccccc1)c1ccco1	none
COc1ccc(-c2nc(CS(=O)CC(=O)NCCCN3CCOCC3)c(C)o2)cc1OC (configuration not stated)	m5-HT2A agonist 17 | OPRM1 ag inactive | m5-HT2A ag conf inactive
COc1ccccc1NC(=O)COC(=O)Cc1c[nH]c2ccccc12	m5-HT2A agonist 15 | OPRM1 ag inactive | m5-HT2A ag conf inactive
Cc1cccc(NC(=O)COc2coc(CN3CCN(c4ccccc4)CC3)cc2=O)c1	none

Source: PubChem BioAssay (several laboratories)
